GLP-1R inv ag = inverse agonists of human GLP-1 receptor | P43220 | HEK293 GLP-1R CRE-luciferase, luminescence, 24 h; GLP-1R form is constitutively active | Potency, µM (titrated, usually from 38.3 µM), most hits filed as inhibitors | 410,000 compounds, 1.6% hits; note: nearly all actives have a fitted effect of over 55% in size
Target sequence (P43220 whole entry, looked up): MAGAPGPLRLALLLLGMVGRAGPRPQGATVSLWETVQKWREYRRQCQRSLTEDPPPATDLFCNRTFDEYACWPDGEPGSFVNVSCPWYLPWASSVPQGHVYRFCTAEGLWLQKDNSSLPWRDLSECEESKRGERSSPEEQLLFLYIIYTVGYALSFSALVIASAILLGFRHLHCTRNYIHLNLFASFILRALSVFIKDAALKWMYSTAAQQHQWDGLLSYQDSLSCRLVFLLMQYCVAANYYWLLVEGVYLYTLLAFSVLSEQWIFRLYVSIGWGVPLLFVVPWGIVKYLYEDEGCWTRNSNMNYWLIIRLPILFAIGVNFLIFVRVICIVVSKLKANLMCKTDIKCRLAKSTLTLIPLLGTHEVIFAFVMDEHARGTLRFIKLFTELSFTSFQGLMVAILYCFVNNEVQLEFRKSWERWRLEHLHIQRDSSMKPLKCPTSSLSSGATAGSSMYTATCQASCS
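HEK293 cells stably co-expressing constitutively active GLP-1R and a cAMP-responsive luciferase reporter were seeded in DMEM with 10% Nu serum, given compounds after 12 h, and incubated 24 h at 37 deg C. Luminescence was then read.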
a7 integrin act = activates integrin-mediated alleviation for muscular dystrophy; alpha7betagal myoblasts, beta-gal FDG fluorescence, 48 h; Potency, µM (doses to about 38.3 µM), hits mostly activators; 350,000 compounds, 0.064% hits; note: nearly all actives have a fitted effect of over 60% in size
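Alpha7betagal+/- myoblasts (passage 13) were plated 16-24 hr, then exposed to compounds (1:260 dilution of DMSO stock) for 48 hours at 37C. After MPER lysis, β-galactosidase reporter activity was read as FDG fluorescence (ex 480/em 540) after 30 minutes.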
GLP1R ag = GLP-1 receptor (human) agonism; P43220; AID 624172; 380,000 compounds, 0.007% hits; HEK293 GLP-1R CRE-luciferase, luminescence, 4-6 h; cells express a hypersensitive GLP-1R form; Potency, µM (highest dose often 45.6 µM), hits mostly activators
BRCA1 expr up = activators of BRCA1 expression; MCF7-BRCA1-FFLuc reporter, luminescence, 48 h; response scale: scaled: vehicle 0%, 10 µM genistein 100%; Potency, µM (top dose mostly 46.1 µM), actives largely listed as activators; 380,000 compounds, 1.1% hits; AID 624202; note: nearly all actives have a fitted effect of over 80% in size
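Luminescence from a BRCA1-driven firefly luciferase in MCF7 cells was read after 48 h compound exposure at 37 C. Data normalized against DMSO and a 10microM genistein activation control, then curve-fitted across the titration.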
HEK293 tox = cytotoxicity in counter-screen for GLP-1R inverse agonists; Potency, µM (doses to about 38.3 µM), actives largely listed as inhibitors; 410,000 compounds, 0.13% hits; HEK293 cAMP-luciferase reporter cells, luminescence, 24 h;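 note: loss of luciferase light is scored as toxicity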
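Step one: seed cells (200 cells/uL, DMEM with 10% Nu serum, 1% pen-strep). Step two: 12-hour incubation at 37 deg C. Step three: pin 23 nL compound, incubate 24 hr. Step four: add luciferase reagent, read luminescence 12 min later.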
Numbers stand for hits; – = inactive; ? = inconclusive; · = no result shown. Most compounds without a hit are left out; they make up all but 2.7% or so of the library. Calls come from the whole dose curve; as a rule, active = well fitted curve in the direction sought with a large enough effect; inconclusive = small, poorly fitted or top-dose-only effect, or another doubt; inactive = no such curve, though single readings can be large; an effect the other way counts as inactive or inconclusive.

SMILES	GLP-1R inv ag	a7 integrin act	GLP1R ag	BRCA1 expr up	HEK293 tox
CNCCCC1Sc2ccccc2Oc2ccccc21 (stereo not given)	5µM	–	–	–	?
COc1cccc([C@H]2Nc3ccc(S(=O)(=O)Nc4cc(C)ccc4C)cc3[C@H]3C=CC[C@H]32)c1	–	·	·	·	–
CCCn1c(=O)sc2cc(NC(=O)COc3ccc(Cl)cc3)ccc21	?	·	–	–	–
Cc1cc(-c2ccccc2)nc(N(C)NC(=O)c2cccc(C(F)(F)F)c2)c1S(C)(=O)=O	–	–	–	–	–
CC(C)c1ccc(C2CC(=O)c3cnc(NC(=O)c4ccco4)nc3C2)cc1 (stereo not given)	?	–	–	10µM	–
CC(=O)Nc1nonc1-c1nnc(SCC(=O)Nc2cc(Cl)ccc2C)n1C	–	·	·	·	–
C/C(=N\NC(=O)C(c1ccccc1)c1ccccc1)c1ccccn1	2.8µM	–	–	–	?
c1ccc(-c2ccc(-c3ccccn3)s2)nc1	–	–	–	–	–
CCOC(=O)c1cc2c(nc1N)CCCC2	–	–	–	–	–
CCOc1ccc(CCNC(=O)c2cc3c(-c4ccccc4F)nn(C)c3s2)cc1OCC	?	·	·	·	–
CN(c1ccccc1)S(=O)(=O)c1cccc(NC(=O)CSc2ncc(C(F)(F)F)cc2Cl)c1	10µM	–	–	–	–
CC1CCc2nc(N)c(C#N)c(-c3ccncc3)c2C1 (stereo not given)	–	–	–	–	–
Clc1ccc(-c2noc(COc3ccccc3)n2)cc1	–	–	–	?	–
CC(=O)n1cc(N(C(=O)CCl)c2ccccc2)c2ccccc21	3.5µM	–	–	–	?
COc1ccc(OC)c(NC(=O)C2CCN(S(=O)(=O)c3ccc4c(c3)CCCC(=O)N4)CC2)c1	–	·	–	–	–
Cc1ccc(C)c(NC(=O)CSc2nc(=O)n(Cc3ccccn3)c3c2CCC3)c1	–	·	·	–	–
O=C(c1ccc(F)cc1)c1ccc(N2CCCC2)cc1	?	–	–	3.2µM	–
CCC(C)NC(=S)Nc1ccc2nc(N3CCN(CC)CC3)cc(C)c2c1 (stereo not given)	3.5µM	–	–	–	?
O=C(CCC1N=C2c3ccccc3N=C(SCC(=O)Nc3ccc(F)cc3)N2C1=O)NCc1cccs1 (stereo not given)	–	·	·	·	–
COc1ccc(CCN(C)C(=O)CCc2nnc(-c3ccccc3)o2)cc1OC	–	–	?	?	–
CC(c1ccccn1)N(C)C(=O)c1ccc2nc(Cc3ccccc3F)oc2c1 (stereo not given)	–	–	–	11µM	–
COc1ccc(NC(=O)c2cn(-c3ccccc3)nc2-c2ccc(C)cc2)cc1	7.9µM	·	·	·	–
CC(c1nc2ccccc2n1Cc1ccccc1)N1CCCCC1 (stereo not given)	1.3µM	?	–	–	?
COc1ccc(S(=O)(=O)n2nc(-c3ccc(Cl)cc3)cc2N)cc1	10µM	–	–	–	–
O=C(c1ccco1)N1CCN(C(=O)c2ccco2)CC1	–	·	–	–	–
SMILES	GLP-1R inv ag	a7 integrin act	GLP1R ag	BRCA1 expr up	HEK293 tox
CC(C)(C)C(=O)CSc1ncnc2c1cnn2Cc1ccccc1	3.55µM	–	–	–	–
O=C(c1ccccc1F)N(Cc1nc2ccccc2c(=O)[nH]1)C1CCCC1	10µM	–	–	–	?
COc1cccc(-c2ccnc3c(-c4ccccc4)c(C)nn23)c1	?	·	–	11µM	–
Cc1c(CC(=O)N[C@@H](C)C(=O)O)c(=O)oc2cc3c(cc12)CCC(C)(C)O3	–	–	–	–	–
NC1=NC(=O)/C(=C\c2ccc(-c3ccccc3[N+](=O)[O-])o2)S1	·	·	·	–	·
O=C(C1CCC(Cn2c(=O)c3sccc3n(Cc3cccc(F)c3)c2=O)CC1)N1CCOCC1 (stereo not given)	–	·	·	·	–
O=C(CSc1nnc(-c2ccc(O)cc2)o1)N1CCOCC1	–	–	–	–	–
O=[N+]([O-])c1ccc2oc(-c3ccccc3)nc2c1	–	–	–	3.2µM	–
Cn1c(NCCCO)nc2c1c(=O)n(Cc1cccc(F)c1)c(=O)n2C	–	·	·	·	–
Cn1c(Sc2ccc(Cl)cc2)c(C=O)c2ccccc21	3.2µM	–	–	–	?
CCN(CC)CCNCC(O)(c1ccc(Cl)cc1)c1ccc(Cl)cc1	8.9µM	–	–	–	–
COc1ccccc1N1CCN(C(=O)c2ccc3c(c2)CCN3S(=O)(=O)c2ccccc2)CC1	7.9µM	–	–	–	–
O=C(NCC1CCCO1)Nc1cccc(Cl)c1 (stereo not given)	–	–	–	–	–
CN(C)c1ccc(C=C2C=Cc3ccccc32)cc1	–	–	–	?	–
COC(=O)[C@]12CCCCC=C1N(Cc1ccc(Cl)cc1Cl)C(=O)[C@H](CC(=O)N1CCC(c3ccccc3)CC1)C2	11.2µM	·	–	–	–
C=CCOc1ccc(C=CC(=O)c2c(O)c(OC)c(OC)c(OC)c2OC)cc1	7.9µM	–	–	–	–
COC(=O)c1ccc(NC(=O)CC2C(=O)N(c3ccc(Cl)cc3)C(=O)N2Cc2cccs2)cc1 (stereo not given)	?	·	·	·	–
Cc1cccc(NC(=O)CSc2nc3ccc(NC(=O)CCc4ccccc4)cc3s2)c1	–	·	·	–	–
Cc1ccc(C2CC(c3ccc(Br)cc3)=NN2C(=O)CSC2=NN3CCCC(=O)N=C3S2)cc1 (stereo not given)	4.47µM	–	–	–	–
Cc1snc(SCC(=O)c2ccc(Cl)cc2)c1C#N	–	–	–	–	–
COc1cc(OC)cc(C(=O)O/N=C(\N)c2ccncc2)c1	–	–	–	–	–
O=C(NCc1ccccc1CN1CCCC1)c1ccc(S(=O)(=O)Nc2ccccc2)cc1	13µM	–	–	–	–
Cc1c(CNCCCc2ccccc2)c(C(=O)O)c(C)n1Cc1ccc(Cl)cc1	–	·	·	·	–
OC(COc1ccc2ccccc2c1Br)Cn1cnc(-c2ccccc2)c1 (stereo not given)	10µM	–	–	–	–
CC1(C)S[C@@H]2[C@H](NC(=O)[C@H](N)c3ccccc3)C(=O)N2[C@@H]1C(=O)OCOC(=O)[C@@H]1N2C(=O)C[C@@H]2S(O)(O)C1(C)C	·	·	–	·	·
O=C(NCc1cccs1)c1ccccc1	–	–	–	–	–
O=C(CSCc1ccccc1F)NCc1ccccc1	–	–	–	7.1µM	–
COc1ccc(C(O)(CCC(C)C)C(CN2CCOCC2)c2ccccc2)cc1 (stereo not given)	10µM	–	–	–	?
Clc1cccc(COn2c(-c3ccc(Cl)cc3Cl)nc3ncccc32)c1	?	–	–	–	–
CCOC(=S)NC(=O)c1sc2ccccc2c1Cl	–	–	–	–	–

Assay outcomes as filed in PubChem.
